Screening data (PubChem)
GRIN3A LBD mod: binders of NR3A ligand-binding domain, primary screen, biophysical, differential scanning fluorimetry, uHTS | Glutamate receptor ionotropic, NMDA 3A (GRIN3A) ligand-binding domain | NR3A LBD differential scanning fluorimetry, Tm shift; 0% = protein alone, 100% = glycine-bound protein | Tm shift relative to glycine control, % at 25 µM | 340,000 compounds, 2.5% hits;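 active = melting temperature shift of at least 10% of the positive control shift, at one fixed dose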
NTR1 agonist: agonists of human NTR1, primary screen, imaging, U2OS cells, beta-arrestin-GFP, high content; NTR1-U2OS beta-arrestin-GFP spot imaging, agonist mode; activation, % at 20 µM; 330,000 compounds, 0.17% hits;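 active = activation at or above 40% of the spot to cytoplasm intensity ratio, with at least 20 cells analyzed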;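 note: 0% = DMSO without peptide and 100% = 100 nM NTR1 peptide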
Target sequence (P30989 whole entry, looked up): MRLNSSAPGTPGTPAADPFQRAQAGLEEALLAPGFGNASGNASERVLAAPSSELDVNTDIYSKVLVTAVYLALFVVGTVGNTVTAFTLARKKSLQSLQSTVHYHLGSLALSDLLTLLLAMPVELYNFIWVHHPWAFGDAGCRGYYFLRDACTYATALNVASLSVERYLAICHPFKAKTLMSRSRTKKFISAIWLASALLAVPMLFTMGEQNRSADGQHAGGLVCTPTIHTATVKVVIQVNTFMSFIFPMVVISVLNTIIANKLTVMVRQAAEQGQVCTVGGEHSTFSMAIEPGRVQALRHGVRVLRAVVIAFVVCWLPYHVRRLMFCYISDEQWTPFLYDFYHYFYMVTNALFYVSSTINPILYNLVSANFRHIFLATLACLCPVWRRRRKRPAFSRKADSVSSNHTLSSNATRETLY
AI-2 QS mod: Vibrio harveyi AI-2 quorum sensing modulators, primary screen, JMH597 strain, luminescence/OD600 ratio; Vibrio harveyi JMH597 AI-2 luminescence/OD600 ratio, 9 h; active compounds read low; strain lacks LuxN and CqsS sensors; 0 = neutral-control median; AID 2094, 2009; 300,000 compounds, 0.4% hits; activity change, % at 7.5 µM; in the data active = activity change below about -75%, passing the limit was not always enough;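 note: luminescence divided by OD600 gain over 9 h not by final OD600 alone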
Cardio protect: cardioprotection against H2O2-induced cell death, primary screen, uHTS, H9c2 cells, ATPLite luminescence. H9c2 cardiomyocytes, H2O2 injury protection, 2 h. protection from H2O2 cell death, % at 20 µM. 360,000 compounds, 0.63% hits. AID 588492, 2011;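 active = compounds giving at least 50% protection of heart cells from peroxide-induced death in the single-dose screen, raw or plate-pattern-corrected value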;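 note: 0% = DMSO wells with peroxide and 100% = DMSO wells without peroxide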
AHR act: AHR activators, primary screen, cell-based, luminescence, luciferase reporter, human. Aryl hydrocarbon receptor (Homo sapiens), P35869. AHR-responsive luciferase reporter cells. activation, % at 5 µM. 320,000 compounds, 2.5% hits. AID 2796, 2010; in the data active = activation above about 47%;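 note: 0% = vehicle wells and 100% = reference agonist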
SUMO Mot1 rescue: yeast Mot1-301 growth rescue at high temperature, primary screen, SUMOylation pathway inhibitor project, S. cerevisiae, ATP luminescence, 38.5C | S. cerevisiae Mot1-301 growth rescue; percent above DMSO median, 100 means doubled | growth rescue, % at 18.8 µM | 320,000 compounds, 1% hits | AID 2716, 2010;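 active = every valid replicate shows activation above 250% relative to neutral control wells; inactive = the rest, any valid replicate at or below 250%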;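 note: OY570 slx delta 5 strain wells were the positive control but not used for scaling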
AHR act cf: AHR activators, confirmation, cell-based, luminescence, luciferase reporter, human | activation, % at 9 µM | human cells, AHR-responsive luciferase reporter | 2,300 compounds, 87% hits | shares compounds with AHR act; in the data active = activation above about 49%;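 note: HepG2 hepatoma cells carrying a DRE-driven firefly luciferase reporter; 0% = vehicle wells and 100% = reference agonist wells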
PXR counter: human PXR activators, counter-screen for AHR activator project, cell-based, luciferase luminescence. shares compounds with AHR act. cell-based PXR reporter. activation, % at 11.6 µM. 2,300 compounds, 88% hits. AID 434939, 2010; in the data active = activation above about 11%;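 note: human hepatoma DPX-2 cells expressing full-length human PXR; 0% = DMSO and 100% = reference agonist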
Active calls of the source: *. An excerpt weighted towards active compounds, which were near 6.2% of everything screened.

For O=C(c1ccccc1)N1CCCCC1c1cccnc1 (stereo not given) the results were GRIN3A LBD mod -2 and Cardio protect 0.
`Cc1ccc(Nc2nc(-c3ccc(C)cc3)c(CC(=O)O)s2)cc1` gave GRIN3A LBD mod -4, NTR1 agonist 4, AI-2 QS mod 16, Cardio protect -7, AHR act 85*, SUMO Mot1 rescue -4, AHR act cf 9 and PXR counter 8.
CN(C)C(/C=C/Nc1ccc(C#N)cc1)=C(C#N)C#N was read as NTR1 agonist 0, AI-2 QS mod 13, Cardio protect 7, AHR act 109*, SUMO Mot1 rescue 8, AHR act cf 102* and PXR counter 25*.
For COc1ccc(/C=N/NC(=O)c2ccn[nH]2)cc1COc1ccc(Cl)cc1 the results were GRIN3A LBD mod 10, NTR1 agonist 2, AI-2 QS mod 16, Cardio protect 63*, AHR act 87*, SUMO Mot1 rescue 1, AHR act cf -5 and PXR counter 11*.
COc1ccccc1N(C)S(=O)(=O)c1ccc(C(=O)N(C)Cc2cccc(F)c2)cc1 was read as Cardio protect 4.
Screening Cc1cc(/C=C2/NC(=O)NC2=O)c(C)n1-c1ccncc1 returned GRIN3A LBD mod -3, NTR1 agonist 5, AI-2 QS mod 24, Cardio protect 3, AHR act 26 and SUMO Mot1 rescue 3.
CCCC(=O)Nc1nc(C)c(-c2csc(Nc3cc(OC)ccc3OC)n2)s1 was read as GRIN3A LBD mod 0, NTR1 agonist 16, AI-2 QS mod 25, Cardio protect 9, AHR act 85*, SUMO Mot1 rescue 46, AHR act cf 76* and PXR counter 45*.
For Cc1cc(NC(=O)CSc2nc3c([nH]c4ccccc43)c(=O)n2-c2ccccc2F)no1 the results were GRIN3A LBD mod -4, NTR1 agonist 3, AI-2 QS mod 15, Cardio protect -4, AHR act 90*, SUMO Mot1 rescue 9, AHR act cf 70* and PXR counter 164*.
`S=c1[nH]c2ccccc2n1CCOc1ccccc1` gave GRIN3A LBD mod -1, NTR1 agonist 2, AI-2 QS mod 30, Cardio protect -2, AHR act 96*, SUMO Mot1 rescue -1, AHR act cf 102* and PXR counter 77*.
For CC(O)(c1ccccc1)c1nc(/C=C/c2ccccc2)cs1 (stereo not given) the results were Cardio protect -7.
Screening COc1ccc(S(=O)(=O)N2CN3CCN(C3)C2)cc1OC returned GRIN3A LBD mod -1, NTR1 agonist 1, AI-2 QS mod 11, Cardio protect 7, AHR act 4 and SUMO Mot1 rescue -12.
For Cc1ccc(-c2ccc(=O)[nH]n2)cc1 the results were GRIN3A LBD mod 0, NTR1 agonist 0, AI-2 QS mod 12, Cardio protect -3, AHR act 0 and SUMO Mot1 rescue -5.
`OC(c1ccc(F)c(F)c1)c1nc(-c2cc(F)cc(F)c2)cs1` (stereo not given) gave Cardio protect -4.
Screening CCOc1ccccc1-c1nc(-c2ccc(NC(=O)c3ccc(Br)o3)cc2)no1 returned GRIN3A LBD mod 16*, NTR1 agonist 3, AI-2 QS mod 22, AHR act 123*, SUMO Mot1 rescue 12, AHR act cf 106* and PXR counter 19*.
`CCOC(=O)C1=C(C)NC(C)=C(C(=O)OCC)C1C(=O)OCC(=O)NCCc1ccc(S(N)(=O)=O)cc1` gave GRIN3A LBD mod -1, NTR1 agonist 0, AI-2 QS mod 34, Cardio protect -1, AHR act 12 and SUMO Mot1 rescue -24.
O=C(Nc1ccccc1C(=O)NC1CC1)c1ccc([N+](=O)[O-])o1 was read as GRIN3A LBD mod 1, NTR1 agonist 5 and Cardio protect -2.
COc1ccc(NC(=O)c2cc3c([nH]c4ccccc43)c(C)n2)cc1 was read as GRIN3A LBD mod 7, NTR1 agonist 2, AI-2 QS mod 12, Cardio protect -3, AHR act 85*, SUMO Mot1 rescue 19, AHR act cf 88* and PXR counter 15*.
Cc1cc(NC(=O)c2c(Cl)c(C)nn2C)no1 was read as GRIN3A LBD mod -1, NTR1 agonist 12, AI-2 QS mod 21, Cardio protect 7, AHR act 12 and SUMO Mot1 rescue -12.
CCc1ccc(-c2cc3c(=O)n(CC(=O)NCCCN4CCN(C)CC4)ncn3n2)cc1 was read as GRIN3A LBD mod -1, NTR1 agonist 2, AI-2 QS mod 8, Cardio protect -14, AHR act -1 and SUMO Mot1 rescue 42.
`CC(C)c1cccc(C(C)C)c1NC(=O)CN1C(=O)NC2(CCCC2)C1=O` gave GRIN3A LBD mod 0, NTR1 agonist -1, AI-2 QS mod 15, Cardio protect -3, AHR act 0 and SUMO Mot1 rescue -4.
Screening COc1ccc(OC)c2c1C(=O)C(Cl)=C(Cl)C2=O returned GRIN3A LBD mod -23, NTR1 agonist -3, AI-2 QS mod 22, Cardio protect -15, AHR act 137*, SUMO Mot1 rescue 50, AHR act cf -4 and PXR counter -7.
`Cc1c(C(=O)Nc2nccs2)oc2ccc(Br)cc12` gave GRIN3A LBD mod -1, NTR1 agonist 10, Cardio protect -12, AHR act 86*, SUMO Mot1 rescue 30, AHR act cf 132* and PXR counter 22*.
Screening CC1C=Cc2ccccc2N1C(=O)c1ccccc1 (stereo not given) returned GRIN3A LBD mod -1, NTR1 agonist 2, AI-2 QS mod 12, Cardio protect 5, AHR act 9 and SUMO Mot1 rescue 11.
`Cc1c2ccccc2nc2c(F)c(N(C)C)c(F)c(F)c12` gave GRIN3A LBD mod -2, NTR1 agonist -2, AI-2 QS mod -1, Cardio protect -3, AHR act 122*, SUMO Mot1 rescue 251, AHR act cf 14 and PXR counter 46*.
